This is an account of results in PMC10668032, “Altered binding affinity of SIX1-Q177R correlates with enhanced WNT5A and WNT pathway effector expression in Wilms tumor”.

In all, about 33,000 sequences were measured (“e-score”: median about -0.053, highest 2% from about 0.38 on). This is one part of a sample in which the highest values are shown more often than they occur.

This test concerns the target T1, SIX1 homeodomain (reference allele) (human, UniProt Q15475 108-198).
T1 sequence: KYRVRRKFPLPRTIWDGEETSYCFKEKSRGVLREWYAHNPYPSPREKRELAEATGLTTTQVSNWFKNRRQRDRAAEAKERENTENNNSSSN
Nature of the test: universal protein binding microarray; Universal all-10-mer PBM (8x60K, AMADID 030236), 300 nM GST-tagged protein, Alexa Fluor 488 anti-GST; buffer, salt, pH and temperature not stated (as in Berger); high values mean tight binding. As to conditions: protein: ivt; tags: N-terminal GST; dsDNA, one strand shown. In short, it runs like this: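 Binding of GST-tagged homeodomains is given as 8-mer E-scores from the Universal PBM Analysis Suite. The proteins were produced by in vitro transcription/translation, quantified by anti-GST western blot against a recombinant GST standard curve, and applied in duplicate at 300 nM final concentration to universal 'all 10-mer' protein binding microarrays (8×60K format).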
Take CAGTTATC: the binding signal turned out to be 0.176 ± 0.0291 E-score.

Consider TAAGGATA, for which the binding signal was found to be 0.276 ± 0.0458 E-score.

Consider ATCTGTAC, for which the binding signal was determined as 0.221 ± 0.0203 E-score.

In the case of GGATTGTA, the binding signal was determined as 0.162 ± 0.0146 E-score.

For the sequence CTATACTA, the binding signal came to 0.168 ± 0.0897 E-score.

Turning to GACCTATC, the binding signal amounted to 0.269 ± 0.00861 E-score.

CTCCGATC: the binding signal is 0.185 ± 0.0542 E-score.

CGATACCA: the binding signal is 0.455 ± 0.0104 E-score.

As to ATTGACAC, the binding signal was 0.3147 ± 0.00157 E-score.

For ATAAGCAG, the binding signal turned out to be 0.173 ± 0.00802 E-score.

For the sequence CGCATATC, the binding signal was 0.414 ± 0.0167 E-score.

AGCGATAG: the binding signal amounted to 0.209 ± 0.0329 E-score.

On to CCGATCTA, for which the binding signal is 0.2622 ± 0.00225 E-score.

For TGATCGCA, the binding signal was found to be 0.171 ± 0.0248 E-score.

ATATAATA: the binding signal stood at 0.322 ± 0.053 E-score.

Regarding AGGATATC, the binding signal worked out at 0.466 ± 0.0183 E-score.

Consider ACTATCAA, for which the binding signal is 0.253 ± 0.0636 E-score.

Take GATTATCA: the binding signal was found to be 0.2193 ± 0.00188 E-score.

As for CCACGATA, the binding signal was found to be 0.324 ± 0.0401 E-score.

In the case of GGCAGATA, the binding signal was determined as 0.216 ± 0.0469 E-score.

Take ATCCATGA: the binding signal came out at 0.273 ± 0.0349 E-score.

As for AATATCAT, the binding signal was 0.381 ± 0.0478 E-score.

Regarding GGATAATA, the binding signal amounted to 0.328 ± 0.0761 E-score.

As to ATTTATCC, the binding signal was 0.198 ± 0.0661 E-score.

Turning to ATACGTCC, the binding signal was determined as 0.24 ± 0.0851 E-score.

Consider GTAATATA, for which the binding signal came out at 0.226 ± 0.0387 E-score.

Regarding CATCTAAG, the binding signal came out at 0.178 ± 0.0937 E-score.

Regarding GTATCTTA, the binding signal was 0.312 ± 0.0466 E-score.

For GATCATCC, the binding signal came out at 0.41 ± 0.0124 E-score.

For the sequence CCCGATAC, the binding signal was found to be 0.438 ± 0.0253 E-score.

For the sequence ATGAGATG, the binding signal was determined as 0.243 ± 0.00629 E-score.

As for CCGGAATA, the binding signal amounted to 0.162 ± 0.00262 E-score.

As to CGTGTATC, the binding signal worked out at 0.404 ± 0.0303 E-score.

On to AACCGTAT, for which the binding signal came out at 0.275 ± 0.0195 E-score.

Regarding CGATAGCG, the binding signal worked out at 0.228 ± 0.0412 E-score.

Consider AAATACCC, for which the binding signal stood at 0.2 ± 0.00818 E-score.

As for ACCGGTAT, the binding signal came out at 0.37 ± 0.0044 E-score.

Turning to CTGTATTA, the binding signal is 0.18 ± 0.00737 E-score.

As for GCGGTGTA, the binding signal came to 0.336 ± 0.0311 E-score.

Regarding AGAGATAT, the binding signal was found to be 0.335 ± 0.0776 E-score.

In the case of CGATACCC, the binding signal turned out to be 0.4916 ± 0.00317 E-score.

ATCCCTCG: the binding signal is 0.337 ± 0.0323 E-score.

Turning to CCCCGCGA, the binding signal is 0.229 ± 0.018 E-score.

ATCACGAA: the binding signal came to 0.172 ± 0.0453 E-score.

For ATACCAGC, the binding signal was found to be 0.3035 ± 0.00134 E-score.

As for CATATTAC, the binding signal stood at 0.219 ± 0.0138 E-score.

As to ATACGGTA, the binding signal is 0.405 ± 0.0105 E-score.

With ATATGAAT, the binding signal worked out at 0.19 ± 0.0448 E-score.

For the sequence GATCAATC, the binding signal was found to be 0.366 ± 0.0109 E-score.

GATACGCA: the binding signal stood at 0.4207 ± 0.00257 E-score.

For ATCTAGCC, the binding signal was determined as 0.18 ± 0.0214 E-score.

Take GATAAAAC: the binding signal is 0.164 ± 0.00658 E-score.

Turning to AATACCCA, the binding signal stood at 0.2902 ± 0.00209 E-score.

For GATCGGTA, the binding signal came to 0.3365 ± 0.000728 E-score.

As to TCCGCCGA, the binding signal came to 0.252 ± 0.00841 E-score.

For the sequence CCCGGGTC, the binding signal stood at 0.288 ± 0.0806 E-score.

For the sequence GGGATTAC, the binding signal is 0.167 ± 0.011 E-score.

On to GCGATCGC, for which the binding signal turned out to be 0.378 ± 0.0183 E-score.

Turning to CGGGGGTA, the binding signal was found to be 0.301 ± 0.0117 E-score.

As to GCAGGATA, the binding signal was 0.329 ± 0.0306 E-score.

Take ACGATCCG: the binding signal was 0.425 ± 0.0168 E-score.

In the case of GCTATCAC, the binding signal was determined as 0.357 ± 0.0605 E-score.

As for ATCGCCTC, the binding signal came to 0.216 ± 0.0033 E-score.

Turning to GATCAGTA, the binding signal worked out at 0.347 ± 0.00373 E-score.

As for ATCGGGTG, the binding signal is 0.32 ± 0.0738 E-score.

As to ATCCCCAT, the binding signal was found to be 0.295 ± 0.0355 E-score.

On to CTGATCAG, for which the binding signal was 0.313 ± 0.0448 E-score.

As for AATCCCCC, the binding signal turned out to be 0.261 ± 0.00738 E-score.

Consider TAGGTATA, for which the binding signal stood at 0.382 ± 0.0292 E-score.

As for GATCGTGA, the binding signal was found to be 0.229 ± 0.0511 E-score.

As to ACGGATCA, the binding signal was found to be 0.43 ± 0.0139 E-score.

Turning to CAGTGTCA, the binding signal is 0.249 ± 0.0216 E-score.

AATATCCA: the binding signal was determined as 0.2955 ± 0.00224 E-score.

With AATATGCG, the binding signal was 0.171 ± 0.0476 E-score.

Regarding AGACCCCG, the binding signal came out at 0.23 ± 0.085 E-score.

In the case of ATATACTG, the binding signal worked out at 0.299 ± 0.0355 E-score.

As for GTAGATCA, the binding signal stood at 0.29 ± 0.0141 E-score.

As for ATAGTATC, the binding signal amounted to 0.426 ± 0.0263 E-score.

As for TATCTAGA, the binding signal stood at 0.189 ± 0.00564 E-score.

In the case of CGGATAAA, the binding signal worked out at 0.275 ± 0.0785 E-score.

Take GCGGTATA: the binding signal stood at 0.3752 ± 0.00298 E-score.

Regarding GATTATCC, the binding signal was 0.329 ± 0.00414 E-score.

Take CACTATCA: the binding signal turned out to be 0.276 ± 0.0303 E-score.

Regarding AGCAATAC, the binding signal worked out at 0.298 ± 0.00343 E-score.

Regarding AGACTATA, the binding signal came out at 0.204 ± 0.0102 E-score.

On to AATCCGGT, for which the binding signal came to 0.252 ± 0.0106 E-score.

In the case of ATCGCCCG, the binding signal turned out to be 0.198 ± 0.0602 E-score.

Consider ACACCTCG, for which the binding signal stood at 0.3009 ± 0.00176 E-score.
